Reference: PubChem BioAssay AID1159580 (chemical genetic matrix, 2015)
The campaign covered roughly 5,500 compounds. About 2,000 (36%) were called active. Roughly 18% stayed inconclusive and do not appear here. No stated cut-off is given here; in the data, active means normalized growth mostly below about 0.91 (no sharp cut-off); inconclusive means no clear call, values can overlap the other calls; inactive means mostly above about 0.92. The list shows a part of the results.

Assay: chemical genetic growth profiling, strain panel (AID 1159580);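 further: tested at 20 µM; growth read once vehicle control cultures reached saturation at 30 °C; 1 = growth at the plate median or of vehicle wells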
Conditions: growth OD

Measured: normalized growth

CN[C@@H]1[C@H](O)[C@H](NC)[C@H]2O[C@@]3(O)C(=O)C[C@@H](C)O[C@H]3O[C@@H]2[C@H]1O
inactive: S. cerevisiae deletion strains, locus YJR075W, strain HOC1, stronger effect = lower value 1.01 | S. cerevisiae deletion strains, locus YKL009W, strain mrt4, stronger effect = lower value 1.02 | S. cerevisiae deletion strains, locus YKL068W, stronger effect = lower value 1.01 | S. cerevisiae deletion strains, locus YKL085W, strain MDH1 (second series), stronger effect = lower value 1.01 | S. cerevisiae deletion strains, locus YKL085W, strain MDH1, stronger effect = lower value 1.01 | S. cerevisiae deletion strains, locus YKL160W, strain elf1, stronger effect = lower value 1.01 | S. cerevisiae deletion strains, locus YKL190W, strain CNB1, stronger effect = lower value 1 | S. cerevisiae deletion strains, locus YKR001C, strain vps1, stronger effect = lower value 1.02 | S. cerevisiae deletion strains, locus YKR026C, strain gcn3, stronger effect = lower value 1.01 | S. cerevisiae deletion strains, locus YKR091W, strain srl3, stronger effect = lower value 1 | S. cerevisiae deletion strains, locus YLL001W, strain dnm1, stronger effect = lower value 1.02 | S. cerevisiae deletion strains, locus YLL026W, stronger effect = lower value 1 | S. cerevisiae deletion strains, locus YLL041C, strain sdh2, stronger effect = lower value 0.999 | S. cerevisiae deletion strains, locus YLR027C, strain aat2, stronger effect = lower value 1.01 | S. cerevisiae deletion strains, locus YLR039C, strain RIC1, stronger effect = lower value 1.05 | S. cerevisiae deletion strains, locus YLR058C, strain SHM2, stronger effect = lower value 1.01 | S. cerevisiae deletion strains, locus YLR102C, strain apc9, stronger effect = lower value 1.02 | S. cerevisiae deletion strains, locus YLR113W, strain HOG1, stronger effect = lower value 0.967 | S. cerevisiae deletion strains, locus YLR221C, strain rsa3, stronger effect = lower value 0.981 | S. cerevisiae deletion strains, locus YLR258W, strain gsy2, stronger effect = lower value 0.999 | S. cerevisiae deletion strains, locus YLR262C, strain YPT6 (second series), stronger effect = lower value 1.05 | S. cerevisiae deletion strains, locus YLR262C, strain YPT6, stronger effect = lower value 1.06 | S. cerevisiae deletion strains, locus YLR268W, strain sec22, stronger effect = lower value 1.04 | S. cerevisiae deletion strains, locus YLR320W, strain mms22, stronger effect = lower value 0.974 | S. cerevisiae deletion strains, locus YLR330W, strain CHS5, stronger effect = lower value 1.01 | S. cerevisiae deletion strains, locus YLR342W, strain FKS1 (second series), stronger effect = lower value 1 | S. cerevisiae deletion strains, locus YLR342W, strain FKS1, stronger effect = lower value 1.02 | S. cerevisiae deletion strains, locus YLR357W, strain rsc2, stronger effect = lower value 1 | S. cerevisiae deletion strains, locus YLR370C, strain arc18, stronger effect = lower value 0.995 | S. cerevisiae deletion strains, locus YLR371W, strain rom2, stronger effect = lower value 1.02 | S. cerevisiae deletion strains, locus YLR384C, strain iki3, stronger effect = lower value 1.01 | S. cerevisiae deletion strains, locus YLR418C, strain cdc73, stronger effect = lower value 1.03 | S. cerevisiae deletion strains, locus YML016C, strain PPZ1, stronger effect = lower value 1.01 | S. cerevisiae deletion strains, locus YML032C, strain rad52, stronger effect = lower value 1.04 | S. cerevisiae deletion strains, locus YML120C, strain ndi1, stronger effect = lower value 1 | S. cerevisiae deletion strains, locus YML124C, strain tub3, stronger effect = lower value 1.02 | S. cerevisiae deletion strains, locus YMR058W, strain fet3, stronger effect = lower value 1.01 | S. cerevisiae deletion strains, locus YMR078C, strain ctf18, stronger effect = lower value 1.02 | S. cerevisiae deletion strains, locus YMR125W, strain sto1, stronger effect = lower value 0.99 | S. cerevisiae deletion strains, locus YMR129W, stronger effect = lower value 0.999 | S. cerevisiae deletion strains, locus YMR205C, strain PFK2, stronger effect = lower value 1 | S. cerevisiae deletion strains, locus YMR223W, strain ubp8, stronger effect = lower value 1.01 | S. cerevisiae deletion strains, locus YMR231W, strain pep5, stronger effect = lower value 1 | S. cerevisiae deletion strains, locus YMR263W, strain SAP30, stronger effect = lower value 1.01 | S. cerevisiae deletion strains, locus YMR307W, strain GAS1, stronger effect = lower value 1.03 | S. cerevisiae deletion strains, locus YNL067W, strain RPL9B, stronger effect = lower value 1.02 | S. cerevisiae deletion strains, locus YNL071W, strain lat1, stronger effect = lower value 0.996 | S. cerevisiae deletion strains, locus YNL128W, strain TEP1, stronger effect = lower value 1.02 | S. cerevisiae deletion strains, locus YNL153C, strain GIM3, stronger effect = lower value 1 | S. cerevisiae deletion strains, locus YNL183C, strain NPR1, stronger effect = lower value 0.94 | S. cerevisiae deletion strains, locus YNL209W, strain ssb2, stronger effect = lower value 0.999 | S. cerevisiae deletion strains, locus YNL233W, strain BNI4, stronger effect = lower value 1.02 | S. cerevisiae deletion strains, locus YNL248C, strain rpa49, stronger effect = lower value 0.954 | S. cerevisiae deletion strains, locus YNL250W, strain rad50, stronger effect = lower value 1.02 | S. cerevisiae deletion strains, locus YNL271C, strain bni1, stronger effect = lower value 1.01 | S. cerevisiae deletion strains, locus YNL298W, strain CLA4, stronger effect = lower value 1.03 | S. cerevisiae deletion strains, locus YNL307C, strain MCK1, stronger effect = lower value 1.03 | S. cerevisiae deletion strains, locus YNL322C, strain KRE1 (second series), stronger effect = lower value 1 | S. cerevisiae deletion strains, locus YNL322C, strain KRE1, stronger effect = lower value 1.01 | S. cerevisiae deletion strains, locus YNR049C, strain mso1, stronger effect = lower value 1.01 | S. cerevisiae deletion strains, locus YNR052C, strain pop2, stronger effect = lower value 1.02 | S. cerevisiae deletion strains, locus YOL006C, strain TOP1, stronger effect = lower value 1.08 | S. cerevisiae deletion strains, locus YOL012C, strain htz1 0.978 | S. cerevisiae deletion strains, locus YOL147C, strain pex11, stronger effect = lower value 1.02 | S. cerevisiae deletion strains, locus YOR001W, strain rrp6, stronger effect = lower value 1.02 | S. cerevisiae deletion strains, locus YOR061W, strain CKA2, stronger effect = lower value 1.02 | S. cerevisiae deletion strains, locus YOR069W, strain VPS5, stronger effect = lower value 1.01 | S. cerevisiae deletion strains, locus YOR070C, strain gyp1, stronger effect = lower value 1 | S. cerevisiae deletion strains, locus YOR080W, strain dia2, stronger effect = lower value 1.01 | S. cerevisiae deletion strains, locus YOR083W, strain WHI5, stronger effect = lower value 0.982 | S. cerevisiae deletion strains, locus YOR106W, strain vam3, stronger effect = lower value 1.02 | S. cerevisiae deletion strains, locus YOR136W, strain idh2, stronger effect = lower value 1.02 | S. cerevisiae deletion strains, locus YOR144C, strain elg1, stronger effect = lower value 1.02 | S. cerevisiae deletion strains, locus YOR184W, strain ser1, stronger effect = lower value 1.03 | S. cerevisiae deletion strains, locus YOR231W, strain MKK1, stronger effect = lower value 0.953 | S. cerevisiae deletion strains, locus YOR265W, strain rbl2, stronger effect = lower value 1.01 | S. cerevisiae deletion strains, locus YOR270C, strain vph1, stronger effect = lower value 1.01 | S. cerevisiae deletion strains, locus YOR290C, strain snf2, stronger effect = lower value 0.978 | S. cerevisiae deletion strains, locus YOR316C, strain cot1, stronger effect = lower value 1.01 | S. cerevisiae deletion strains, locus YPL051W, strain arl3, stronger effect = lower value 1.01 | S. cerevisiae deletion strains, locus YPL055C, strain LGE1, stronger effect = lower value 1.02 | S. cerevisiae deletion strains, locus YPL078C, strain atp4, stronger effect = lower value 1.02 | S. cerevisiae deletion strains, locus YPL106C, strain sse1, stronger effect = lower value 0.991 | S. cerevisiae deletion strains, locus YPL240C, strain hsp82, stronger effect = lower value 0.995 | S. cerevisiae deletion strains, locus YPL241C, strain CIN2, stronger effect = lower value 1.01 | S. cerevisiae deletion strains, locus YPL256C, strain CLN2, stronger effect = lower value 0.962 | S. cerevisiae deletion strains, locus YPR119W, strain clb2, stronger effect = lower value 1.02 | S. cerevisiae deletion strains, locus YPR141C, strain kar3, stronger effect = lower value 1.02 | S. cerevisiae deletion strains, locus YPR163C, strain tif3, stronger effect = lower value 1.02 | S. cerevisiae deletion strains, locus YPR167C, strain met16, stronger effect = lower value 1.03 | S. cerevisiae deletion strains, strain wtn01, stronger effect = lower value 1.03 | S. cerevisiae strains, strain wild type, stronger effect = lower value 1.01
